14-3-3 PPI = modulators of human 14-3-3 gamma - Raf peptide interaction | P61981 | FP, 14-3-3gamma / TMR-pS259-Raf peptide binding | inhibition, % at 40 µM | 160,000 compounds, 0.19% hits | AID 422; in the data active = inhibition above about 30%
Target sequence (P61981 whole entry, looked up): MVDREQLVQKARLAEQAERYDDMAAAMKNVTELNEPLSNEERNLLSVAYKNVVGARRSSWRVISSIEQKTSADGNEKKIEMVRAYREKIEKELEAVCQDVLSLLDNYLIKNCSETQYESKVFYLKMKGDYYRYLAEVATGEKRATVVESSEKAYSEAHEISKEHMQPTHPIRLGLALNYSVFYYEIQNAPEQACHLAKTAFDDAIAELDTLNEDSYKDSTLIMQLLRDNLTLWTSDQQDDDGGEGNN
Hits are given with their value; 0 = inactive; + = active, no number; ! = not confirmed by another sample. The full list was thinned out, with hits kept by preference.

SMILES | 14-3-3 PPI
O=C(NCCc1ccccc1)C1c2ccccc2C(=O)N1C1CCCCCC1 (centres undefined) | 0
CCn1cc(C(=O)N(CCc2ccccc2)Cc2ccccc2)c(=O)c2ccc(C)nc21 | 0
Cc1c(C(=O)NCc2ccccc2)oc2ccc(S(=O)(=O)N3CCC(C)CC3)cc12 | 0
Cn1c(=O)[nH]c(=O)c2c1nc(CN1CCN(c3ccc(F)cc3)CC1)n2CCN1CCOCC1 | 0
Cc1ccc(C(=O)NCCNC(=O)c2ccc(C)cc2)cc1 | 0
CCN(CC)c1ccc(NC(=O)COc2ccccc2C)cc1 | 0
Cc1cc(C)cc(N2C(=O)CSC2c2ccccc2F)c1 (centres undefined) | 0
CC(C)N1CCCC(C(=O)N2CCCCCC2)C1 (centres undefined) | 0
Cc1ccc(NC(=O)c2ccccc2C)cc1I | 0
CC(C)(C)C(=O)Nc1c[nH]c(=O)[nH]c1=O | 0
CCOc1cccc(C2Nc3ccccc3-c3nnc(SC)nc3O2)c1OC (centres undefined) | 0
O=c1[nH]cc(NCCO)c(=O)[nH]1 | 30.6
CCn1cc(C(=O)NCc2ccco2)c(=O)c2cc(S(=O)(=O)N3CCCCCC3)ccc21 | 0
Cc1ccc2cc3cc(C(=O)NCCCN4CCN(C)CC4)oc3nc2c1 | 65.8
Cc1cccc(C2C=C(c3ccc(Cl)cc3)Nc3nnnn32)c1 (centres undefined) | 0
CCN1C(=O)c2ccc(S(=O)(=O)N3CCCCCC3)c3cccc1c23 | 0
CC(=O)Nc1ccc(N=Cc2c(O)c(C(=O)Nc3ccccc3)cc3ccccc23)cc1 | 174
COC(=O)c1c(Cl)nc(Cl)c([N+](=O)[O-])c1Cl | 56
CC(=O)OCCNc1ccc2noc3c2c1C(=O)c1ccccc1-3 | +
Oc1ccc(Cl)cc1C=Nc1ccc2nc(-c3ccccc3)[nH]c2c1 | 30
CCCC(=O)c1cn(CC(=O)OC)c2ccccc12 | 0
Nc1c2c3c(c(Cl)ccc3[nH]c1=O)C(=O)c1ccccc1-2 | 0
N#Cc1c(N=Cc2cc([N+](=O)[O-])ccc2O)sc2c1CCCC2 | 0
O=c1c(-c2ccccc2)coc2c(CN(Cc3ccccc3)Cc3ccccc3)c(O)ccc12 | 0
O=c1c(-c2ccc3c(c2)OCCO3)coc2c(CN3CCOCC3)c(O)ccc12 | 0
SMILES | 14-3-3 PPI
Oc1ccc(Cl)cc1N=Cc1ccc(OCc2ccccc2)cc1 | 0
Cc1ccc(S(=O)(=O)Nc2cc(C(=O)NCCc3ccccc3)ccc2N2CCCCC2)cc1 | 0
O=C1C2CC=C(Cl)CC2C(=O)N1CC1OCCc2ccccc21 (centres undefined) | 0
Cc1ccc(C)c(NC(=O)C2(C)CC3c4ccccc4C2c2ccccc23)c1 (centres undefined) | 0
CC12CC(NC(=O)N1c1cccc(C(=O)N3CCCC3)c1)c1cc(Cl)ccc1O2 (centres undefined) | 0
CCOC(=O)c1cnc2c(C#N)cnn2c1C | 141
CCOc1ccccc1NS(=O)(=O)c1ccc2nc(-c3ccccc3)[nH]c2c1 | 0
CCOc1cc(C2C3=C(CCCC3=O)N(CC)C3=C2C(=O)CCC3)ccc1O | 0
OCCN1CCOCCN(CCO)CCN(CCO)CC1 | 147.0!
CC(=O)Nc1ccc(N=Cc2c(OC(=O)c3cccc4ccccc34)ccc3ccccc23)cc1 | 0
CSc1nnc2c3ccccc3n(CCc3ccccc3)c2n1 | 0
CCN1C2=C(C(=O)CC(C)(C)C2)C(c2ccc(O)c(Cl)c2)C2=C1CC(C)(C)CC2=O | 0
O=C1Nc2ccc(Cl)cc2C(c2ccccc2)C1N1CCCCC1 (centres undefined) | 0
Cc1ccc(C)c(-n2c(SCC(=O)NCC3CCCO3)nnc2-c2ccoc2C)c1 (centres undefined) | 0
CCOC(=O)c1cnc2c(OC)cccc2c1NCCOC | 0
CCCSc1nnc2c(n1)OC(c1ccc(Cl)cc1)Nc1ccccc1-2 (centres undefined) | 0
CCCCSc1nnc2c(n1)OC(c1cccc(OC)c1OC)Nc1ccccc1-2 (centres undefined) | 0
Cc1cccc(C(=O)Nc2ccc(O)cc2)c1 | 0
Fc1cccc(C2C=C(c3ccc(Cl)cc3)Nc3nnnn32)c1 (centres undefined) | 0
Cc1ccc2nc(C)cc(OCC(=O)O)c2c1 | 0
CC(=O)OCCNc1cc(N2CCN(C)CC2)c2noc3c2c1C(=O)c1ccccc1-3 | 0
O=C1CSc2ccc(C(=O)NCCCN3CCCCC3)cc2N1 | 0
COC(=O)c1sc(NC(=O)C(F)(F)F)c(C(=O)OC)c1C | 0
O=[N+]([O-])c1ccc(Oc2ccc(S(=O)(=O)CC(Cl)c3ccccc3)cc2)cc1 (centres undefined) | 0
Nc1ccc(S(=O)(=O)Nc2ccccn2)cc1 | 0
SMILES | 14-3-3 PPI
O=[N+]([O-])c1nn(-c2ccc3c(c2)OCCO3)n(O)c1=NCCc1ccccc1 | 0
COc1ccccc1NC(=O)c1cc2ccccc2c(C=Nc2ccc(Cl)cc2)c1O | 0
CCOC(=O)C1=CSC2(S1)C(C(=O)OCC)=CSC1=C2c2ccccc2N(CC)C1(C)C (centres undefined) | 0
Cc1nc2ccc(C(=O)O)cc2c2c1CC(C)S2 (centres undefined) | 73.4
CCCOc1ccc(C2/C(=C(/O)c3ccccc3)C(=O)C(=O)N2CCCN(C)C)cc1OC (centres undefined) | 34.9
CCOC(=O)CS(=O)(=O)c1ccc(C(=O)N2CCN(Cc3ccc4c(c3)OCO4)CC2)cc1[N+](=O)[O-] | 0
CCCc1ccc(Oc2c(C)oc3cc(OC)ccc3c2=O)cc1 | 0
CCc1ccc2[nH]cc(C(=O)N3CCCCCC3)c(=O)c2c1 | 0
CCc1c(C)c(C#N)c2nc3ccccc3n2c1Nc1ccc(NC(C)=O)cc1 | 0
Cc1nc2nc(-c3ccccc3)[nH]n2c(=O)c1Cc1ccccc1 | 0
O=C(O)c1c(Cl)nc(Cl)c([N+](=O)[O-])c1Cl | 0
Cc1ccc(O)c(N=Cc2ccc(OCc3ccccc3)cc2)c1 | 0
COc1ccccc1NC(=O)c1ccc(SCC(=O)NC(C)C)c([N+](=O)[O-])c1 | 0
O=C(O)c1ccc(NC2=C(N3CCOCC3)C(=O)c3ccccc3C2=O)cc1 | 55.8
CCOc1ccc(N(CC(=O)NCc2ccco2)S(C)(=O)=O)cc1 | 0
CCOc1cc(C2C3=C(CCCC3=O)N(CC)C3=C2C(=O)CCC3)cc(Br)c1O | 41
CCN1/C(=C/c2ccc3ccccc3[n+]2CC)Sc2ccc(C)cc21 | 0
Cc1nc2nc(Cc3ccccc3)[nH]n2c(=O)c1Cl | 0
CCOc1cc(C2Nc3ccccc3-c3nnc(SC)nc3O2)cc(Br)c1OCC (centres undefined) | 0
O=C1c2cccc3c(N4CCCCC4)ccc(c23)C(=O)N1CCCO | 0
Cc1c(C(=O)NCc2ccccn2)oc2ccc(S(=O)(=O)N3CCOCC3)cc12 | 129
Cc1cccn2cc(-c3cccc(NC(=O)c4cc5ccccc5oc4=O)c3)nc12 | 0
Cc1ccc2nc(NC(=O)CSc3nccn3-c3ccc(F)cc3)sc2c1 | 0
Cn1ccnc1SCC(=O)c1ccc(Cl)cc1 | 0
CCc1ccc(C2C(C(=O)Nc3ccccc3OC)=C(C)Nc3ncnn32)cc1 (centres undefined) | 0
SMILES | 14-3-3 PPI
O=C(NC1CCCC1)C1c2ccccc2C(=O)N1Cc1ccccc1Cl (centres undefined) | 0
COC(=O)Cn1cc(C(=O)C2CC2)c2ccccc21 | 50.1
CCc1nc(C)ccc1OCC(=O)NCCCN(C)C | 0
O=C(NCc1ccccn1)c1cc(S(=O)(=O)N2CCOCC2)ccc1F | 114
COc1ccccc1NC(=O)c1coc(=O)c2ccccc12 | 0
C1=C(c2ccc3ccccc3n2)C(c2ccccc2)c2ccccc2N1 (centres undefined) | 0
Cc1ccc(C=Nc2sc3c(c2C#N)CCC3)cc1 | 0
Cc1ccccc1NC(=O)c1ccccc1C | 0
CCOc1ccc(C(C)=O)cc1N1C(=O)C2C(C1=O)C1(Br)c3ccccc3C2(Br)c2ccccc21 (centres undefined) | 0
CCn1c2ccccc2c2nc3cc4ccccc4cc3nc21 | 116
Cc1ccccc1Nc1ccc2noc3c2c1C(=O)c1ccccc1-3 | 0
CCCSc1nnc2c(n1)OC(c1ccc(N(CC)CC)cc1)Nc1ccccc1-2 (centres undefined) | 39

Compound activity deposited in PubChem BioAssay by Emory University Molecular Libraries Screening Center.
